# This is one part of a sample in which hits are shown more often than they occur.
# HePTP inhibitor – blocks human HePTP tyrosine phosphatase; recombinant HePTP phosphatase activity, OD absorbance; 0.64% of 110,000 active; inhibition, % at 20 µM; in the data active means inhibition above about 50%;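 further: plate controls were vehicle for no effect and reference inhibitor for full effect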
# D1 mod – allosteric modulators of human D1 dopamine receptor | HEK293 D1, CRE-luciferase, dopamine EC30 potentiation; actives deviate in either direction | B-score at 10 µM | 5.9% of 58,000 active | AID 641;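 active means luminescence count or its row- and column-corrected plate score outside the 99.7% band of the plate's sample wells, on either side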
# FXIIa inh mix – factor XIIa (human) inhibition, mixture screen; AID 684; purified FXIIa, fluorogenic substrate, pooled mixtures; P00748; inhibition, % at 5 µM; 0.2% of 62,000 active;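 further: 0% = enzyme without compound and 100% = no enzyme blank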
# FXIa mix inh – factor XIa (human) inhibition, mixture screen | inhibition, % at 5 µM | AID 680 | purified FXIa, fluorogenic substrate, pooled mixtures | 0.19% of 62,000 active | P03951;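 further: each value is inhibition by a whole ten-compound pool holding the compound; 0% = enzyme with no mixture and 100% = wells lacking enzyme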
# Target sequence (P03951 19-387 limits assumed): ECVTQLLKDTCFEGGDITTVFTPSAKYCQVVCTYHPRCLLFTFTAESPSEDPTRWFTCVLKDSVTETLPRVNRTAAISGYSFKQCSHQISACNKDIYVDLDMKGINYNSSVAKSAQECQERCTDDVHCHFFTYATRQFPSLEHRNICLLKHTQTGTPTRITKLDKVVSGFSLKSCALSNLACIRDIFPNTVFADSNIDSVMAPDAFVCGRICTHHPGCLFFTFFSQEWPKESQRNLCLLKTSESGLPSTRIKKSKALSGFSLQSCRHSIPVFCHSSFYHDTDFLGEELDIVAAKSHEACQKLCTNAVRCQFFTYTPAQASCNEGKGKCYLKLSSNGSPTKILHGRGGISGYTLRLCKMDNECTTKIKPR
# Target sequence (P03951 388-625 limits assumed): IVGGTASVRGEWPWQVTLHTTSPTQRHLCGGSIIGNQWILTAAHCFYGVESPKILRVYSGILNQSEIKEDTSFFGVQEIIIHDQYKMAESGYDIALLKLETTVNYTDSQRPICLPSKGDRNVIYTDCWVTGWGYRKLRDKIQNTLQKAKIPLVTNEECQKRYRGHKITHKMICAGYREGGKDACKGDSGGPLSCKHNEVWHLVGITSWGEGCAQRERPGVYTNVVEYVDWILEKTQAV
# TNAP act DEA – activators of human TNAP at intermediate phosphate acceptor | purified TNAP, CDP-star luminescence, 100 mM DEA, 30 min; active compounds read high; scale: 0 levamisole-inhibited, 1 vehicle-only enzyme | activation factor at 20 µM | 64,000 tested, under 10 active | AID 813;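 active means activation factor of at least 2 at 20 µM, relative to controls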
# Calb biofilm kill – kills Candida albicans biofilms | C. albicans biofilm + clotrimazole, Alamar Blue | inhibition, % at 6 µM | 0.14% of 85,000 active | AID 834;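 active means inhibition above 20%; inactive means inhibition below 20%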;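 further: preformed 24 hr biofilms exposed to compound for 48 hr; 0% = biofilm without compound and 100% = blank killed by clotrimazole plus chlorhexidine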
# An asterisk follows results filed as active; . = not tested or not shown; ! = not confirmed by another sample. Unless noted, no stated cut-off is given here; in the data, active means inhibition above about 20% (passing the limit was not always enough); inactive means the rest.
SMILES,HePTP inhibitor,D1 mod,FXIIa inh mix,FXIa mix inh,TNAP act DEA,Calb biofilm kill
O=C(CN1C(=O)/C(=C/c2ccccc2)SC1=S)Nc1cccc(Br)c1,6,.,.,.,.,.
O=C(Nc1ccc(-c2nc3ccccc3s2)c(O)c1)c1ccc2c(c1)OCCO2,68*,.,.,.,.,.
COC(=O)c1c(NC(=O)CN2CCN(C(=O)c3ccco3)CC2)c2cc(C)ccc2n1C,8,-2.8*,1,-15,0.9,10
O=[N+]([O-])c1ccc(Cl)cc1NCc1ccccc1,7,.,.,.,.,.
CCOC(=O)c1ccc(NC(=O)CSc2nc(C)cc(=O)[nH]2)cc1,10,0.53,7,14,0.9,4
O=C(Nc1ccc(O)c(-c2nc3ccccc3o2)c1)c1ccc(-c2ccc([N+](=O)[O-])cc2)o1,8,.,.,.,.,.
O=C1/C(=C/Nc2ccc3c(c2)OCO3)CCc2ccccc21,3,-6.1*,-5,9,0.8,6
Cc1ccc(N(CC2=NCCN2)c2cccc(O)c2)cc1,6,-2.3*!,4,6,1,7
COc1ccc2nc(NC(=O)c3cnccn3)sc2c1,9,-4.9*,3,5,0.9,8
Cc1ccc(C=C2C(=O)NC(=S)N(c3ccccc3Cl)C2=O)o1,65*,.,.,.,.,.
O=[N+]([O-])c1ccc(-c2nc(-c3ccc(C(F)(F)F)cc3)no2)cc1,-1,.,.,.,.,.
CC(C)NC(=O)COc1ncnc2sccc12,.,.,.,.,.,-4
Cc1cc(C)c(C#N)c(SCC(=O)Nc2ccc([N+](=O)[O-])cc2)n1,4,.,.,.,.,.
COc1cc(OC)c(C2NC(=S)NC(C)=C2C(=O)Nc2cccc(Cl)c2)cc1OC (stereo unspecified),-6,.,.,.,.,.
Nc1nc(Cn2nnc(-c3ccccc3Cl)n2)nc(N2CCOCC2)n1,8,-5.8,21*,3,1,2
Fc1c(F)c(N2CCOCC2)c(F)c(F)c1-c1c(F)c(F)c(N2CCOCC2)c(F)c1F,-23,.,.,.,.,.
CCc1ccc(CNCc2ccccc2OC)cc1,22,.,.,.,.,.
CCOc1ccc(NC(=O)C(C)SC(N)=O)cc1 (stereo unspecified),6,-2.6*,3,7,0.8,3
COC(=O)c1ccc(CN(c2cccc3cccnc23)S(=O)(=O)c2ccc(C)cc2)cc1,-16,.,.,.,.,.
CCn1c(=O)c2cc(S(=O)(=O)NCc3ccccc3)ccc2n(CC)c1=O,-6,-0.052,14,3,0.9,1
O=C1N/C(=N/N=C/c2ccccc2O)SC1Cc1ccccc1 (stereo unspecified),3,.,.,.,.,.
Cn1ccnc1SCC(=O)Nc1ccccc1,.,.,.,.,.,5
COc1cccc(C2=CC(c3cccs3)n3nnnc3N2)c1 (stereo unspecified),.,.,.,.,.,8
O=S(=O)(c1cc(Cl)ccc1Br)n1nnc2ccccc21,3,.,.,.,.,.
O=C1NC(=O)N(c2ccc(Cl)cc2)C(=O)/C1=C\c1ccc(-c2ccc(C(=O)O)c(Cl)c2)o1,4,.,.,.,.,.
SMILES,HePTP inhibitor,D1 mod,FXIIa inh mix,FXIa mix inh,TNAP act DEA,Calb biofilm kill
CC(C)c1nc2oc3c(NCC4CCCO4)ncnc3c2c2c1COC(C)(C)C2 (stereo unspecified),-11,12*,-16,-7,1,10
C=CCn1c(SCc2cc(=O)n3ccsc3n2)nc2scc(C3CC3)c2c1=O,-3,9.8*,2,1,0.9,8
O=S(=O)(Cc1ccccc1)c1nc2ccccc2n1Cc1ccc(Cl)cc1,4,.,.,.,.,.
CCN(CC(=O)Nc1ccc2c(c1)OCCO2)c1ccc(S(=O)(=O)N2CCOCC2)cn1,6,-0.49,11,1,0.9,8
Cc1nc(=O)c(-c2ccccc2)c(C)n1-c1ccccc1O,0,-5.6*,4,5,0.9,4
COc1ccc(Nc2nc(N)nc(CN3CCC(Cc4ccccc4)CC3)n2)cc1,-11,-3*,4,0,1,9
CCN1CCN(Cc2ccc(NC(=O)Nc3ccccc3)cc2)CC1,11,-5.8*,0,1,1,.
Cc1ccc(S(=O)(=O)NCCN(CCNS(=O)(=O)c2ccc(C)cc2)S(C)(=O)=O)cc1,8,-5.3*,5,9,0.9,5
Cc1nc2c(C)cccc2c2c1CC(C)O2 (stereo unspecified),2,.,.,.,.,.
O=C(NC(NC(=O)c1ccccc1)c1cccc([N+](=O)[O-])c1)c1ccccc1,104*,.,.,.,.,.
Clc1ccccc1-c1nnc2sc(-c3ccncc3)nn12,-4,4.1,4,1,1,4
CCOc1ccc(C(=O)Nc2cccc(-c3nc4ncccc4o3)c2C)cc1Cl,-6,.,.,.,.,.
CCOc1ccc2nc(NC(=O)c3ccoc3C)sc2c1,-6,-5.6*,4,-4,0.9,.
CCOC(=O)C1=C(C)N=c2s/c(=C/c3ccc(C)cc3)c(=O)n2C1c1ccccc1 (stereo unspecified),10,.,.,.,.,.
Cc1ccc2nc3sc(C(=O)N4CCOCC4)c(N)c3cc2c1,4,-5.5*,.,.,0.9,5
COc1ccccc1C1/C(=C(\O)c2ccc([N+](=O)[O-])cc2)C(=O)C(=O)N1CCCCCC(=O)O (stereo unspecified),-12,.,.,.,.,.
Cc1cc(C)c2c(n1)nn1c(N3CCN(c4ccccc4)CC3)cc(C)nc21,10,-4.1*,-8,-2,0.9,.
COc1ccc(C(=O)NCC(c2cccnc2)N2CCN(c3ccccc3OC)CC2)cc1OC (stereo unspecified),1,-0.0067,0,3,1,24*
CCc1c(C)sc(NC(=O)CCc2ccc(OC)cc2)c1C(=O)OC,104*,.,.,.,.,.
COc1cccc(-c2cc(C(=O)N3CCCCCC3)no2)c1,11,-4.9*,-16,4,0.8,9
COc1cc2c(cc1NC(=O)CN(C)Cc1nc3ccccc3c(=O)[nH]1)oc1ccccc12,-2,-2.7*,-17,-4,1,3
CCOc1cccc(NC(=O)/C(C#N)=C/c2cn(CC(=O)Nc3ccccc3)c3ccccc23)c1,2,.,.,.,.,.
CCCOC(=O)c1c(NC(=O)c2cc3ccccc3oc2=O)sc2c1CCC(C)C2 (stereo unspecified),-1,.,.,.,.,.
Cc1cccc(C(=O)Nc2cccc(C(N)=O)c2)c1,1,.,.,.,.,.
CC(=O)Nc1ccc(OC(=O)c2c(F)cccc2F)cc1,90*,.,.,.,.,.
SMILES,HePTP inhibitor,D1 mod,FXIIa inh mix,FXIa mix inh,TNAP act DEA,Calb biofilm kill
COc1cc2[nH]c(=O)c(C(=O)NCCCN3CCCCC3)c(O)c2cc1OC,4,-4.3*,11,-1,0.9,-3
CCOc1ccc(Br)cc1C1NC(=O)c2c(sc3c2CCN(C)C3)N1 (stereo unspecified),-1,-4.6*,3,5,1,3
CCCCn1c(SCn2nnc3ccccc3c2=O)nc2cc(C(=O)OC)ccc2c1=O,9,0.44,-16,2,1,1
O=C1c2ccccc2C(=O)c2c1cccc2S(=O)(=O)Nc1ccc(Cl)cc1,-2,.,.,.,.,.
COc1ccc(-c2nn3c(-c4cccc(C)c4)nnc3s2)cc1OC,-9,17*,2,-4,0.9,.
CCOC(=O)N1CCC(Nc2ncnc3c2cnn3-c2ccc(C)cc2C)CC1,26,-3.7*,-16,1,0.9,5
CC1(C)Cc2c(C#N)c(NCC3CCCO3)nc(-c3ccco3)c2CO1 (stereo unspecified),-6,.,.,.,1,0
CCCOC(=O)c1ccc(OCC(O)Cn2c(C)nc3ccccc32)cc1 (stereo unspecified),9,-3.2*,5,6,1,8
CCOC(=O)C(Oc1ccc2c(oc(=O)c3ccccc32)c1C)c1ccccc1 (stereo unspecified),4,.,.,.,.,.
Cn1c2ccc(Br)cc2c2nc3cc4ccccc4cc3nc21,-4,.,.,.,.,.
c1ccc(CCCNc2ncnc3nc[nH]c23)cc1,-5,-0.7,8,5,1.3,2
CCOc1ccccc1Oc1ccc(C(F)(F)F)cn1,7,-4*,1,-2,0.7,10
CNc1nc(Nc2cccc([N+](=O)[O-])c2)nc(OCC(F)(F)F)n1,105*,.,.,.,.,.
Cc1ccc(C)n1C1CCS(=O)(=O)C1 (stereo unspecified),7,-4.6*,-4,8,0.9,3
O=C(Nc1ccc(-c2nc3ccccc3o2)cc1)C1CCCO1 (stereo unspecified),9,-5.2*,2,6,0.9,7
O=C(Nc1ccncc1)c1ccccc1Oc1ccccc1,3,.,.,.,.,.

# Source: PubChem (several laboratories)
